Shown is part of a subset that was picked to be rich in hits.
ST2 IL33 inh: inhibitors of human ST2 (IL1RL1) binding to IL-33; Q01638; AlphaLISA ST2-Fc/biotin-IL-33 interaction, 1 h; inhibition, % for hits at 17 µM; actives 2.3% (n = 78,000); in the data active = inhibition above about 30%
Target sequence (Q01638 whole entry, looked up): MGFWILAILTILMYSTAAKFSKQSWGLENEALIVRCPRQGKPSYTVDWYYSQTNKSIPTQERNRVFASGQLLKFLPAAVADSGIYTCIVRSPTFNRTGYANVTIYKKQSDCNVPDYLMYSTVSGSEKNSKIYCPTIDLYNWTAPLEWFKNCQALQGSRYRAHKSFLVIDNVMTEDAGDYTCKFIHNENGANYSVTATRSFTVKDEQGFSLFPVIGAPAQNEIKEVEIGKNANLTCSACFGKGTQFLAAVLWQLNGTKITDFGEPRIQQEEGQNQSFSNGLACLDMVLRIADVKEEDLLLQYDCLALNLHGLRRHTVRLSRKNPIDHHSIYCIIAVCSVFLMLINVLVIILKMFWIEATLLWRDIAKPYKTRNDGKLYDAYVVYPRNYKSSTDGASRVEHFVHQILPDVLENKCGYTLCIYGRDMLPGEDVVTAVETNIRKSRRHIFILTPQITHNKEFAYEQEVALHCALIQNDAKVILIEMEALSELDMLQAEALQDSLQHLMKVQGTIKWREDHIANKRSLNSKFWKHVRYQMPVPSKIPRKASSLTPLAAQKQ
Each line names hits and unclear results; the compound was inactive in the other large screens; ! = repeats disagree.

CC1=C[C@@H](CNC(=O)c2ccc(C#N)cc2)[C@H](C(C)C)C[C@H]1CC(=O)NCc1cccnc1	none
O=C(c1cccc(Cn2cccn2)c1)N1CCOC(C(F)(F)F)C1 (stereo not given)	none
Cc1ccc(NCC(O)Cn2c(C)c(C)c3ccccc32)cc1C (stereo not given)	none
Cc1cc2nc(COc3ccc(Cl)cc3NC(=O)COc3ccc(C)c(C)c3)cc(=O)n2o1	none
CC1CC(=O)N(CC(N)=O)c2ccccc2S1 (stereo not given)	none
CCN(CC)c1ccc(C=Nc2ccc([N+](=O)[O-])cc2OC)c(O)c1	none
COc1ccc(Nc2nc3ccc(F)cc3s2)cc1	none
CN1CCc2cc(Cl)c(O)cc2[C@@H](c2ccccc2)C1	none
Cc1nn(S(=O)(=O)c2ccccc2[N+](=O)[O-])c(C)c1Sc1ccc([N+](=O)[O-])cc1	ST2 IL33 inh 43.0%
CCOC(=O)C1C(=O)C=C(c2ccco2)CC1c1cccs1 (stereo not given)	none
O=C1Nc2ccccc2N(O)N1c1cccc([N+](=O)[O-])c1	none
Cc1nn(-c2ccccn2)c(C)c1[C@@H]1C=C[C@@H](NC(=S)NCC(C)C)C1	none
O=C1C(=Cc2ccc3c(c2)OCO3)C(=O)c2ccccc21	none
COc1cc(C)c(/C=C2/N=C(c3ccccc3)OC2=O)cc1C(C)C	none
CCOc1ccc2sc(C=NC3CCCCC3)c(O)c2c1	ST2 IL33 inh 41%
COc1cc(C(=O)Nc2ccc(-c3nc4cc(C)ccc4o3)c(O)c2)cc(OC)c1OC	none
CN(c1ccccc1)c1ncnc(N)c1[N+](=O)[O-]	none
COc1ccc(CN2CCN(Cc3cc(OC)c(OC)cc3OC)CC2)cc1	none
CC(Nc1cc(N2CCN(S(=O)(=O)N(C)C)CC2)ccc1[N+](=O)[O-])c1ccccc1 (stereo not given)	ST2 IL33 inh 30%
Nc1ccnc(-c2cccc3[nH]ccc23)c1	none
C[C@H]1[C@@H]2[C@@H](O)C([C@H](C)C(=O)N3CCCCC3)CC[C@@]2(C)CC[C@@H]1NC(=O)Cc1ccccc1 (stereo not given in full)	none
COc1ccccc1/C=C1/SC(=Nc2ccccc2Cl)NC1=O	ST2 IL33 inh 33%
Cc1c(Cl)cccc1N1C(=O)CSC1c1ccc([N+](=O)[O-])cc1 (stereo not given)	none
COc1ccccc1N/C=C(\C#N)c1nc(-c2ccc3c(c2)OCO3)cs1	ST2 IL33 inh 41%
CC(=O)N(C)c1ccc(NC(=O)CN2CCCC(C(=O)c3ccccn3)C2)cc1 (stereo not given)	none
CCCCC[C@H](O)[C@H]1C(=O)OC[C@H]1CO	none
COc1ccc(C(=O)N2CCN(C/C=C/c3ccccc3)CC2)cc1	none
Nc1ccc(/C=C/C2C=CC=CC2)cc1 (stereo not given)	ST2 IL33 inh 47%
c1ccc(CN2CCN(C3CCCCCC3)CC2)cc1	none
Cc1ccc(SCC(=O)Nc2ccc(C)c(OCc3cc(=O)n4cccc(C)c4n3)c2)cc1	none
Cc1ccc(CN2CCCN(CC(=O)NC3CCCC3)S2(=O)=O)cc1	none
CCOC(=O)C1(Cc2ccccc2F)CCCN(Cc2cn(CC)nc2C)C1 (stereo not given)	none
O=C(NCCc1c[nH]c2ccccc12)c1cn(Cc2ccccc2Cl)nn1	none
Cc1c(C(c2ccco2)c2c(C)n(C)n(-c3ccccc3)c2=O)c(=O)n(-c2ccccc2)n1C	none
O=S(=O)(Nc1ccc(Br)cc1)c1ccc(F)cc1	none
CCC1=NN(C(=O)c2cccnc2)C(O)(c2ccc(Br)cc2)C1 (stereo not given)	none
Cc1ccc(N2C(=O)C3Sc4[nH]c(=O)sc4C(c4ccccc4)C3C2=O)cc1 (stereo not given)	ST2 IL33 inh 34%
COc1cccc(C(=O)N2N=C(c3ccc(Cl)cc3)CC2(O)C(F)(F)F)c1 (stereo not given)	none
Cc1noc(C)c1C1CCCN1C(=O)c1cnn2ccn(C)c12 (stereo not given)	none
Cc1ccccc1C(=O)N1CCN(c2ccc([N+](=O)[O-])c(NC(C)c3ccccc3)c2)CC1 (stereo not given)	ST2 IL33 inh 38%
COc1ccc(N2CCSC2C(=O)c2ccccc2)cc1 (stereo not given)	ST2 IL33 inh 32%
COc1ccc(SCCc2ccc(C)nc2)cc1	none
COc1cc(-c2ncnn2-c2sc3c(c2C#N)CCCCC3)cc(OC)c1OC	none
O=C(CSc1nc(-c2ccccc2)cc(=O)[nH]1)N1CCc2ccccc2C1	none
CC(C)c1ccc(Nc2nnc(Cc3ccc(Cl)cc3)c(=O)[nH]2)cc1	none
CCOc1cc(C)c(S(=O)(=O)NCc2ccc3c(c2)OCO3)cc1C	none
O=[N+]([O-])c1ccc(NC(c2ccccn2)c2ccc3cccnc3c2O)cc1 (stereo not given)	ST2 IL33 inh 31%
O=C(CSc1nnc2c(n1)[nH]c1ccccc12)Nc1nc2ccc([N+](=O)[O-])cc2s1	none
Cc1ccc(NC2SC(=O)N(c3ccccc3)C2=O)cc1 (stereo not given)	none
c1ccc2c(CN3CCCCC3CCn3ccnc3)ccnc2c1 (stereo not given)	none
COc1cc(Nc2nc(-c3nnc(-c4ccc(C)cc4)o3)nc3ccccc23)cc(OC)c1	none
COc1cc([N+](=O)[O-])cc(C=Nc2ncccc2O)c1O	ST2 IL33 inh 42%
CCOC(=O)C1=NN(c2ccccc2)C2C(=O)N(c3ccc(C)cc3)C(=O)C12 (stereo not given)	none
COc1ncc(CN(Cc2sccc2C)CC(C)C)cn1	none
CNc1nc(N2CCOC(C(F)(F)F)C2)ncc1F (stereo not given)	none
COc1ccc(OC)c(C2Nc3ccccc3NC3=C2C(=O)CC(c2ccc(Cl)cc2)C3)c1 (stereo not given)	none
CCCc1nc2nc[nH]n2c(=O)c1NC(=O)Nc1cccc(OC)c1	none
COc1cc(N/C=C(/C#N)c2nc(-c3ccc(OC)c(OC)c3)cs2)c(OC)cc1Cl	ST2 IL33 inh 40%
COc1ccccc1N=C1C(=O)Nc2ccccc21	none
CC1=NN(c2cccc(Br)c2)C(=O)/C1=C/c1ccc(-c2ccc3c(c2)C(=O)OC3)o1	none
Cc1ccc(NC(=O)c2cc3cc(Br)ccc3oc2=O)cc1	none
C=CCN(Cc1cccc(OCC)c1)C(=O)c1ccc[nH]c1=O	none
COc1ccc(CNC(=O)C2(O)c3ccccc3NC(=O)N2c2cccc(OC)c2)cc1 (stereo not given)	none
CCN/C(C)=C/c1nsc(Nc2ccc(Cl)cc2)n1	none
O=C(Nc1ccc2ncsc2c1)c1cccc(CN2CCCC(O)C2)c1 (stereo not given)	none
CCOc1cc(/C=C2\C(=O)NC(=O)N(c3ccccc3)C2=O)ccc1O	none
O=C(CN1C(=O)/C(=C/c2ccccc2F)Sc2ccccc21)N1CCCC1	ST2 IL33 inh 33%
COc1cc(-c2ncnn2-c2cccc(Cl)c2C)cc(OC)c1OC	ST2 IL33 inh 33%
CC(C)NC(=O)CN1CCN(Cc2nc(Cc3cccc(F)c3)no2)CC1	none
O=C1NC(=Nc2ccccc2)S/C1=C/c1cc(Br)ccc1O	ST2 IL33 inh 36%
COc1cccc(C2C(=O)N(C3CCCCC3)CC(=O)N2C2CCCC2)c1 (stereo not given)	none
COc1ccc(CNC(=O)C[C@@H]2C[C@@H](C(C)C)[C@H](CNC(=O)c3ccc(C#N)cc3)C=C2C)cc1	none
Cc1ccc(C(=O)Nc2cc(Cl)ccc2C)cc1	none
CCn1nc(C)c(CN2CC3(CCNCC3)CC2C(=O)O)c1C (stereo not given)	none
CCOc1cccc2cc(C(N)=O)c(=Nc3cccc(C)c3)oc12	none
C=C(C)CC(Nc1ccc(OC)cc1)c1ccco1 (stereo not given)	ST2 IL33 inh 37%
CCOc1ccc2c(c1)CN(c1c(C)cccc1C)CO2	none
CC1(C)C(=O)C2(CCCCC2)C(=O)OC1c1ccccc1F (stereo not given)	none
COc1ccccc1C1C=C(Nc2ccc(C)cc2)C(=O)N1c1ccc(C)cc1 (stereo not given)	none
N#CC1C(=O)NC(=O)C([n+]2ccccc2)C1c1ccccc1 (stereo not given)	none
O=C1NC(=O)C(Cc2ccccc2Cl)(C2CCNCC2)N1 (stereo not given)	none

From PubChem
